The values that follow come from PubChem BioAssay AID2762 (National Center for Advancing Translational Sciences (NCATS), 2010).

Results filed as inconclusive are left out. The source made the active and inactive calls. Calls follow the shape of the dose curve; as a rule, active = well fitted inhibition curve with a large enough effect; inconclusive = small, poorly fitted or top-dose-only effect, or effect the other way; inactive = no such curve, though single readings can be large or run the other way.

Nuclear receptor ROR-gamma (Mus musculus), sequence (P51450 whole entry, looked up, the tested form may be a part): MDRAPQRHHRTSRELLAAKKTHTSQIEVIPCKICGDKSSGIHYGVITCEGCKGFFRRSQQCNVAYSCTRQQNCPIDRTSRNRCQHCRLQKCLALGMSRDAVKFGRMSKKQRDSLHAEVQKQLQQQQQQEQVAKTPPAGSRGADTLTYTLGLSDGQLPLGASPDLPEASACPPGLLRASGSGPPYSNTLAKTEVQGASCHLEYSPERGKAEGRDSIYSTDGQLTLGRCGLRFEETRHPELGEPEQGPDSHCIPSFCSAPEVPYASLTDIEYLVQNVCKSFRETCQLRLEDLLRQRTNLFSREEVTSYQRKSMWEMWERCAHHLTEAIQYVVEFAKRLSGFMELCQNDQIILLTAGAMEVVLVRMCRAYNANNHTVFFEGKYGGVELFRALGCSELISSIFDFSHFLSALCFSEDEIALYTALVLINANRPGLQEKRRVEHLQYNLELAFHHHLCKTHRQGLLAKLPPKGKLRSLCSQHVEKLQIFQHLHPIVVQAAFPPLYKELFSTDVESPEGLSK

This test deals with Nuclear receptor ROR-gamma (Mus musculus) (UniProt P51450). In words: Concentration response confirmation assay for inhibitors of ROR gamma transcriptional activity. As to conditions: Drosophila S2 Gal4-RORgamma UAS-luciferase, 20 h; series mostly up to 46.1 µM. The gist of the method:
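Stably transfected Drosophila Schneider cells are the test system, with ROR gamma fused to Gal4 and luciferase under UAS control; luminescence is read after 20 hr of 700 uM copper sulfate induction at ambient temperature.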
`Cc1cc(-c2ccccc2)nc(N2CCC(C(=O)NCc3ccccc3Cl)CC2)n1`: the Potency result was “inactive”.

As to `Cc1cccc(-c2ocnc2C(=O)Nc2ccccc2NC(=O)c2ccccn2)c1`, the Potency is 2.23 µM (active).

Consider `COc1ccc(OC)c(/C=C2\SC(=S)N(C(C(=O)O)c3ccccc3)C2=O)c1` (stereo not given), for which the Potency result is “inactive”.

Turning to `COc1cccc(-c2cc(C(=O)N3CCc4ccccc4C3)[nH]n2)c1`, the Potency result is “inactive”.

As to `N=C1S/C(=C\c2ccco2)C(=O)N1c1nccs1`, the Potency was 0.141 µM (active).

In the case of `O=C(CCCN1C(=O)/C(=C/c2ccccc2Cl)SC1=S)NNC(=O)c1ccc(Cl)cc1Cl`, the Potency was 1.58 µM (active).

Regarding `CC(C)(C)S(=O)(=O)c1cnc2c(-c3ccc(Cl)cc3)cnn2c1N`, the Potency was 4.45 µM (active).

As to `O=S(=O)(NCc1ccccn1)C(F)(F)F`, the Potency is 7.05 µM (active).

Turning to `CCN1CCCc2cc(CN(CCN3CCOCC3)C(=S)Nc3ccc(C)cc3)ccc21`, the Potency was 9.96 µM (active).

Consider `CCc1ccc(-c2nc(CSCC(=O)NC3CC3)c(C)o2)cc1`, for which the Potency was 3.97 µM (active).

For the compound `O=c1oc2c3c(nn2c2ccccc12)CCCC3`, the Potency result was “inactive”.

As to `Cc1cc(C)c2[nH]c(C(=O)Nc3ccc4c(c3)OCO4)cc2c1`, the Potency was 0.125 µM (active).

With `S=c1nc(COc2ccccc2)[nH]c2ccccc12`, the Potency is 6.28 µM (active).

`CC(=O)c1cccc(N(CC(=O)Nc2ccccc2C(=O)N2CCCC2)S(C)(=O)=O)c1`: the Potency result is “inactive”.

For `O=C(Cn1c(=O)oc2ccc(Cl)cc21)Nc1ccon1`, the Potency result was “inactive”.

`O=C(CCN1C(=O)/C(=C/c2ccccc2Cl)SC1=S)N1CCCC1`: the Potency was 11.2 µM (active).

With `Cc1cc(NC(=S)NC(=O)/C=C/c2ccc(S(=O)(=O)N3CCOCC3)cc2)ccc1Br`, the Potency was 7.05 µM (active).

With `COc1ccc(-c2cc(C(F)(F)F)nc(S(=O)(=O)CCCC(=O)Nc3cccnc3Cl)n2)cc1OC`, the Potency is 11.2 µM (active).

Turning to `O=S(=O)(c1ccc(NC(=S)N/N=C/c2ccc(Oc3ccccc3)cc2)cc1)N1CCOCC1`, the Potency was 1.12 µM (active).

Consider `CC(C)(C)S(=O)(=O)c1cnc2c(-c3ccsc3)cnn2c1N`, for which the Potency was 22.3 µM (active).

Turning to `O=C(COc1ccccc1Cl)NCCCN1CCOCC1`, the Potency entry is “inactive”.

With `Cc1cc(C)c2sc(NC(=O)c3ccc(N4C(=O)CCC4=O)cc3)nc2c1`, the Potency was 0.0705 µM (active).

As to `CCn1cc(C(=O)O)c(=O)c2cc(F)c(N3CCN(C(=S)NC(=O)c4ccccc4C)CC3)cc21`, the Potency result is “inactive”.

As for `COc1ccc(-c2cc(C(=O)NNC3=NCCC3)c3c(C)nn(-c4ccccc4)c3n2)cc1`, the Potency is 4.45 µM (active).

In the case of `Cc1ccccc1NC(=O)CCN1CCN(C)CC1`, the Potency entry is “inactive”.

As for `CC(C)(C)S(=O)(=O)c1cnc2c(-c3ccc(F)cc3)cnn2c1N`, the Potency is 11.2 µM (active).

Take `COc1ccc2nc(NC(=O)c3sc4nc(C)cc(C)c4c3N)sc2c1`: the Potency is 0.0199 µM (active).

Regarding `Cc1cc(C)nc(-n2nc(C)cc2NC(=O)c2ccc(F)cc2F)n1`, the Potency was 0.996 µM (active).

Take `CN(Cc1nc2ccccc2c(=O)[nH]1)Cc1nc2ccsc2c(=O)[nH]1`: the Potency was 1.41 µM (active).

On to `CCOC(=O)C(C(=O)OCC)C(C(=O)OCC)N1CCOCC1` (stereo not given), for which the Potency is 3.15 µM (active).
